Our source for the activation and Potency values is PubChem BioAssay (NCATS).

Results filed as inconclusive are left out. Unmarked numbers belong to inactive results. Active and inactive are the calls of the source. Calls follow the shape of the dose curve; as a rule, active = well fitted activation curve with a large enough effect; inconclusive = small, poorly fitted or top-dose-only effect; inactive = no such curve, though single readings can be large or run the other way.
Potency is read from the fitted curve at half-maximal effect.

In this test the target is Cellular tumor antigen p53 (Homo sapiens) (UniProt P04637). Kind of test: Primary qHTS for small molecule compounds that upregulate eGFP-tagged delta133p53alpha (in N-terminal) cells. (AID 2060322). Also: nearly all actives have a fitted effect of over 75% in size.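 As to activation: series mostly up to about 56 µM; 0% = DMSO vehicle and 100% = reference activator.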 Particulars: NCI-H358 eGFP-delta133p53alpha fluorescence, 24 h; activation: active compounds read high. The essentials: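 NCI-H358 cells pre-induced 24 h with 10 ng/ml doxycycline to express N-terminal eGFP-delta133p53alpha, then dosed 24 h at 37C without doxycycline; fixed, Hoechst-stained, GFP intensity by laser scanning cytometry, normalized to DMSO (0%) and 57.5 uM 5-azacytidine (100%).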
Sequence of Cellular tumor antigen p53 (Homo sapiens) (P04637 whole entry, looked up): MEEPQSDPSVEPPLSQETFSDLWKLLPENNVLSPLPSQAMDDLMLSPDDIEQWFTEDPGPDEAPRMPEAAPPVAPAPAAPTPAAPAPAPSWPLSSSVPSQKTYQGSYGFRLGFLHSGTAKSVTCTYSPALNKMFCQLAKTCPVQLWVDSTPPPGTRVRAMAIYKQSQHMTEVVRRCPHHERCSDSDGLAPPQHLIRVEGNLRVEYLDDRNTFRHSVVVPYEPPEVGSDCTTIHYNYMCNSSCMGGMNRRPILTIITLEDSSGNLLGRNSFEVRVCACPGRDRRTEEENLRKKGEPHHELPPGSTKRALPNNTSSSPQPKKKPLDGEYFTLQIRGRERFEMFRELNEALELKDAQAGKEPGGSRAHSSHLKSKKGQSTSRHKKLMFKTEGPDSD
Consider `OCC1=C[C@@H](O)[C@@H]2C=CO[C@@H](O[C@@H]3O[C@H](CO)[C@@H](O)[C@H](O)[C@H]3O)[C@H]12`, for which the activation was -32.8%.

For the compound `CC(C)(OC1OC(CO)C(O)C(O)C1O)C1CCC(O)(CO)C2CC(O)C(C)(O)C2C1` (centres undefined), the activation was -19.6%.

As for `CC(=O)NC(C(=O)OC1CCC(C)(C)C2CC=C3C(=O)OCC3(O)C12C)C(C)C` (centres undefined), the activation is -16.8%.

As to `C[C@]12CCC[C@](C)(C(=O)O)C1[C@@H](O)[C@@H](O)C13CC(CCC12)C(CO)(O[C@@H]1O[C@H](CO)[C@@H](O)[C@H](O)[C@H]1O)C3` (some centres undefined), the activation is -9.16%.

`CCc1cc(S(=O)(=O)O)c2cc(C(C)C)cccc1-2`: the activation was 4.33%.

With `CC1=CC[C@]2(C(=O)O[C@@H]3O[C@H](CO[C@@H]4O[C@H](CO)[C@@H](O[C@@H]5O[C@@H](C)[C@H](O)[C@@H](O)[C@H]5O)[C@H](O)[C@H]4O)[C@@H](O)[C@H](O)[C@H]3O)CC[C@]3(C)C(CCC4[C@@]5(C)C[C@@H](O)[C@H](O)[C@@](C)(CO)C5CC[C@]43C)C2C1C` (some centres undefined), the activation was -13%.

`Nc1nc2c(ncn2CCC(CO)CO)c(=O)[nH]1`: the activation was -5.36%.

With `CCN1CCN(Cc2ccc(-c3cc4c(NC(C)c5ccccc5)ncnc4[nH]3)cc2)CC1` (centres undefined), the Potency is 26.9 µM (active).

For the compound `COC1CC(O[C@H]2CC[C@@]3(C)C(CCC4C3[C@H](OC(C)=O)[C@@H](OC(=O)/C=C/c3ccccc3)[C@]3(C)C(C(C)=O)CC[C@]43O)C2)OC(C)C1OC1CC(OC)C(OC2CC(OC)C(OC3OC(C)C(OC4OC(CO)C(O)C(O)C4O)C(OC)C3O)C(C)O2)C(C)O1` (some centres undefined), the activation was -13%.

Consider `OC[C@H]1O[C@@H](OC[C@H]2O[C@@H](OC/C=C/c3ccccc3)[C@H](O)[C@@H](O)[C@@H]2O)[C@@H](O)[C@@H]1O`, for which the activation is 20.5%.

As for `C/C(=C\C1CCC(C)C2CCC3(C)OC123)C(=O)O` (centres undefined), the activation was 8.04%.

Turning to `COC(=O)CCc1cc2ccoc2c(OC)c1O[C@@H]1O[C@H](CO)[C@@H](O)[C@H](O)[C@H]1O`, the activation is -27.7%.

In the case of `C[C@]12CCC(=O)C=C1[C@@H](O)C[C@@H]1[C@@H]2[C@@H](O)C[C@@]2(C)[C@H]1CC[C@]2(O)C(=O)CO`, the activation is 16.3%.

As for `[N-]=[N+]=N[C@]1(CO)O[C@@H](n2ccc(=O)[nH]c2=O)[C@@H](O)[C@@H]1O`, the activation was 7%.

Take `CC(C)C1=CC2C(CC[C@]2(C)O)[C@](C)(O)CC1` (some centres undefined): the activation is -6.25%.

As for `CC1(C)CCCC2(C)C=C(C(=O)O)C(O)CC12` (centres undefined), the activation is -19.1%.

Turning to `Cc1cc(O)c(C(C)C)cc1O[C@@H]1O[C@H](CO)[C@@H](O)[C@H](O)[C@H]1O`, the activation is -17.6%.

Turning to `CC1=CC(=O)C2(OC3OC(C)C(O)C(OC(=O)/C=C/c4ccccc4)C3O)C=COC(OC3OC(CO)C(O)C(O)C3O)C12` (centres undefined), the activation was -13.7%.

Consider `CC/C=C\CC1C(=O)C=CC1(CCCCC1CCC(=O)O1)OC(C)=O` (centres undefined), for which the activation is 9.92%.

Regarding `O=C1NC(=O)C(c2cnc3ccccn23)=C1c1cn2c3c(cccc13)CN(C(=O)N1CCOCC1)CC2`, the Potency is 23.9 µM (active).

`C=C1C(OC2OCC(O)C(O)C2O)CC2C(C)(C)C(O)CCC2(C)C1CC/C(C)=C\CO` (centres undefined): the activation is 7.63%.

Consider `CCC(C)C(=O)O[C@H]1C[C@](C)(O)[C@]23OC(C)(C)[C@H](C[C@H](OC(=O)c4ccccc4)[C@]2(COC(C)=O)[C@H]1OC(=O)C(C)CC)[C@H]3OC(C)=O` (some centres undefined), for which the activation was 11.5%.

As to `CC1(C)C2CCC1(C)C(OC(=O)C(O)(CC(=O)O)CC(=O)O)C2` (centres undefined), the activation is -24.4%.

Turning to `CCC(C)CC(=O)OC1C(=O)C(CO)=CC(O)C1C(C)C` (centres undefined), the Potency is 23.9 µM (active).

As to `CC(C)=CCC[C@](C)(O[C@@H]1O[C@H](CO[C@@H]2O[C@H](CO)[C@@H](O)[C@H](O)[C@H]2O)[C@@H](O)[C@H](O)[C@H]1O)C1CC[C@]2(C)[C@@H]1[C@H](O)CC1[C@@]3(C)CC[C@H](O[C@@H]4O[C@H](CO)[C@@H](O)[C@H](O)[C@H]4O[C@@H]4O[C@H](CO)[C@@H](O)[C@H](O)[C@H]4O)C(C)(C)[C@@H]3CC[C@]12C` (some centres undefined), the activation is -6.25%.

Regarding `C=C1CCC2C(C)(C)CCC[C@]2(C)[C@H]1CC/C(C)=C/C(=O)O` (some centres undefined), the activation was -3.82%.

In the case of `Cc1ccc(CNc2ncnc3ccc(-c4ccc(CO)o4)cc23)o1`, the activation was -4.46%.

Regarding `C[C@@H]1CC[C@]2(C(=O)O)CC[C@]3(C)C(=CCC4[C@@]5(C)C[C@@H](O)[C@H](O)[C@@](C)(CO)C5CC[C@]43C)C2[C@]1(C)O` (some centres undefined), the activation is 29.5%.

As for `Cc1cn2cc(C(=O)N(C)CCO)cc(NC3CCOc4cccc(C)c43)c2n1` (centres undefined), the activation is -10.3%.
